About 3,200 (25%) of roughly 13,000 compounds showed an effect of 50% or more. Some of the results follow.
test system: P. falciparum stage V gametocytes; parameters: BacTiter-Glo ATP luminescence viability of purified stage V gametocytes in 384-well plates, per cent inhibition versus DMSO; conditions: 48 h, 5 µM; inhibitor

| Compound | % Inhibition |
| --- | --- |
| O=C(NC1CC1)c1ccc(N2CCC(Oc3ccc(F)cc3)CC2)nc1 [TCMDC-134053] | 8.582% |
| N#Cc1ccc(/C=C/C(=O)NCCCCCN2CCN(C(=O)Nc3ccc(Cl)c(C(F)(F)F)c3)CC2)cc1 [TCMDC-136098] | -6.45% |
| COc1ccccc1-c1cc(C(=O)N2CCN(S(=O)(=O)c3ccc(C)cc3)CC2)[nH]n1 [TCMDC-124398] | 19.71% |
| Nc1ccc(-c2cnc3[nH]cc(-c4ccc(C(=O)O)cc4)c3c2)cn1 [TCMDC-136383] | 1.916% |
| Clc1cc(Nc2ncnc3cc(C#C[C@H]4CCCN4)sc23)cc2[nH]c(Cc3ccccc3)nc12 [TCMDC-134519] | 58.91% |
| COc1cccc(NC(=O)NC2CCN(c3ccnc(Nc4cc(OC)c(OC)c(OC)c4)n3)C2)c1 (stereo not shown) [TCMDC-133627] | -76.2% |
| CC(C)c1ccc(NC(=O)c2ccc(C(=O)NC3CCN(CC4CCCCC4)CC3)cc2)cc1 [TCMDC-136750] | -11.44% |
| CN1CCN(CCCN(Cc2cccc(-c3ccc(CNCCc4ccccc4)cc3)c2)C(=O)c2cccs2)CC1 [TCMDC-140568] | 106.4% |
| COc1cc(C(=O)N2CCN(C(C)C)CC2)ccc1CN(C)CCCN1CCN(c2cccc(Cl)c2Cl)CC1 [TCMDC-136519] | 106.1% |
| C[C@@H]([C@@H](CCCCc1ccccc1)C(=O)N[C@H](C(=O)Nc1cccnc1)C(C)(C)C)N(O)C=O [TCMDC-138380] | -15.27% |
| CC(C)n1nc(C(=O)N2CCN(c3ccccc3)CC2)c2ccccc2c1=O [TCMDC-124333] | 78.8% |
| CC(C)NCc1ccc(-c2ccc(NC(=O)c3ccc(Cl)cc3)cc2)cc1 [TCMDC-132586] | 47.91% |
| CCCCN(CCCC)CCNC(=O)c1ccc(-c2nc3ccc(Cl)cc3[nH]2)c(OCC)c1 [TCMDC-140909] | -44.96% |
| O=C(NC1CCN(Cc2ccsc2)CC1)c1ccc(-c2cccc(C(F)(F)F)c2)s1 [TCMDC-134366] | 17.83% |
| Cc1cc(N)nc2ccc(CNCCc3ccccc3Br)cc12 [TCMDC-138092] | 32.49% |
| CC(C)Cn1cc(C2CCN(CCN3CCC(CNC(=O)c4ccc(-c5ccc(C#N)cc5)cc4)CC3)CC2)c2ccccc21 [TCMDC-138849] | 100.8% |
| Oc1cc(Nc2ccnc3cc(I)ccc23)ccc1F [TCMDC-138379] | -46.78% |
| O=C(/C=C/c1ccccc1O)N1CCC(CCN2CCC(c3c[nH]c4ccccc34)CC2)CC1 [TCMDC-139712] | 101.8% |
| CCCCCCc1cc2cc(-c3nc(-c4ccc(OC)cc4)cs3)c(=O)oc2cc1O [TCMDC-124081] | -11.41% |
| Clc1ccc(CNc2ccnc(NCc3cccnc3N3CCCC3)n2)c(Cl)c1 [TCMDC-135112] | 11.98% |
| CN(C)C(=O)CCCn1c(CNCCCNc2cc(=O)c3ccccc3[nH]2)cc2c(Cl)cc(Cl)cc21 [TCMDC-140466] | -27.37% |
| Cc1cccc2[nH]c(-c3cccc(-c4ccc(NC(=O)CN5CCOCC5)cc4)c3)nc12 [TCMDC-136970] | -20.19% |
| COc1ccc(C(C(=O)NC2CCN(C[C@H](O)c3ccnc4ccc(OC)cc34)CC2)N2CCN(c3ccc(F)cc3)CC2)cc1 (stereo partly shown) [TCMDC-140993] | -29% |

| Compound | % Inhibition |
| --- | --- |
| CCN(CC)CCNc1ccc(Nc2ccnc3cc4ccccc4cc23)cc1 [TCMDC-123498] | 93.37% |
| NC1CCN(Cc2ccc(-c3ccc(-c4nc5ccccc5[nH]4)s3)cc2)C1 (stereo not drawn) [TCMDC-133847] | 76.03% |
| Cn1nc(-c2cccc(CN[C@@H]3CCc4ccc(O)cc43)c2)c2cnc(NCCCN3CCCC3)nc21 [TCMDC-135035] | 59.7% |
| O=C(Nc1ccc(OC2CCN(Cc3ccco3)C2)c(Cl)c1)c1ccc2ncccc2c1 (stereo not drawn) [TCMDC-133987] | 24.52% |
| COc1ccc(CNC2CCCC2)cc1-c1ccc(S(=O)(=O)NCCN2CCCC2)s1 [TCMDC-132299] | 107.1% |
| COc1cc(Cl)c(C)cc1N(Cc1ccccc1-c1ccccc1)S(=O)(=O)c1ccc(C(F)(F)F)cc1 [TCMDC-141750] | -7.334% |
| CCCCCC(=O)N1CCOC(CCN2CCC(c3ccccc3)CC2)(c2ccc(Cl)c(Cl)c2)C1 (stereo not drawn) [TCMDC-135328] | -33.56% |
| O=C(NCCCCCN1CCC(c2c[nH]c3ccccc23)CC1)Nc1ccc(Br)cc1 [TCMDC-139115] | -28.65% |
| Cc1ccc(Nc2nccc(NCC(O)c3cccc(F)c3)n2)cc1 (stereo not shown) [TCMDC-136572] | -5.913% |
| CCCNC(=O)C1Cc2c([nH]c3cc(Br)ccc23)C2(CCN(CCc3ccccc3)CC2)N1 (stereo not shown) [TCMDC-141260] | -73.32% |
| CN1CCN(CCCN(Cc2cccc(-c3ccc(CNC4CCCC4)cc3)c2)C(=O)CCC2CCCC2)CC1 [TCMDC-140750] | 98.64% |
| O=C(c1ccc(-c2ccc(-c3nc4ccccc4[nH]3)s2)cc1)N1CCCCC1CN1CCC(O)C1 (stereo not shown) [TCMDC-132341] | -18.79% |
| CCC[C@@H]1CCN[C@H]([C@H](O)c2ccnc3ccc(OC)cc23)C1 [TCMDC-138233] | -1.678% |
| Cc1cccc2[nH]c(-c3cccc(-c4ccc(NC(=O)Nc5ccc6c(c5)OCO6)cc4)c3)nc12 [TCMDC-133163] | -27.37% |
| CC(C)(C)c1ccc(CN2CCC(NC(=O)c3ccc(-c4cccc(C(F)(F)F)c4)s3)CC2)cc1 [TCMDC-134348] | -9.273% |
| CC=CC1CCNC(C(O)c2ccnc3ccc(OC)cc23)C1 (stereo not shown) [TCMDC-132000] | 38.01% |
| CCOC(=O)c1[nH]c(-c2cccnc2)nc1NC(=S)NCc1ccccc1 [TCMDC-138784] | -4.964% |
| O=C(Cc1cccs1)NC(CCCN1CCC(Oc2cccc(Cl)c2)CC1)c1ccc(Cl)c(Cl)c1 (stereo not shown) [TCMDC-141902] | -47.46% |
| COC(=O)c1cccc(NC(=O)NC2CCN(c3ccnc(Nc4cc(OC)c(OC)c(OC)c4)n3)C2)c1 (stereo not drawn) [TCMDC-133630] | -28.99% |
| CCOC(=O)c1c(SCc2cccc(F)c2F)[nH]c2ccccc2c1=O [TCMDC-141118] | 58.44% |
| CC[C@H](C)CNC(=O)c1cncc(-c2cccc(CN3CCC(N4CCCC4)CC3)c2)c1 [TCMDC-134226] | 16.8% |
| Cc1cc(NC(=O)[C@@H](Nc2ccc(C#N)c3ccccc23)C2CCCCC2)ccc1F [TCMDC-136635] | -42.79% |
| Cc1ccc(O)cc1Nc1ccnc2cc(-c3ccccn3)ccc12 [TCMDC-138201] | 17.09% |

Reference: paper PMC4552634, “A New Set of Chemical Starting Points with Plasmodium falciparum Transmission-Blocking Potential for Antimalarial Drug Discovery” (PLoS ONE, 2015)
